The values that follow come from the supplement of paper PMC4723716.

Each structure is given as a SMILES string. Over roughly 3,600 compounds, “viability index relative to DMSO control” has its median near 0.81; the lowest 2% begin near 0.13. Only a selection was taken, and the lowest values are over-represented in it overall.
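Further: Saponin-lysis sexual stage assay in serum-free medium: MitoTracker Red CMXRos staining plus saponin, high-content imaging, particle count per well divided by plate mean of DMSO wells.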

For the test, the system named is Plasmodium falciparum NF54 stage V gametocytes. Kind of test: viability index relative to DMSO control (fraction); higher = less gametocyte killing. Particulars: 1.25 µM, incubation time: 72 h.
`COc1ccc(CC2NCC(O)C2OC(C)=O)cc1` (stereo not given): the viability index came to 0.

With `CC(C)N1CC=C(c2c[nH]c3ccccc23)CC1`, the viability index was 0.887.

Turning to `O=c1cccc2n1CC1CC2CN(Cc2cccc(O)c2)C1` (stereo not given), the viability index was 0.898.

As for `N#CC1=C(N)Oc2c(c(=O)oc3ccccc23)C1c1ccoc1` (stereo not given), the viability index was 1.08.

On to `CN1CCN(c2ccc(NC(=O)Oc3ccccc3)cc2)CC1`, for which the viability index was 0.798.

On to `OC1(c2ccc(Cl)c(C(F)(F)F)c2)CCN(CCOC2c3ccccc3CSc3ccc(Cl)cc32)CC1` (stereo not given), for which the viability index amounted to 0.589.

Take `Oc1ccccc1C=Nc1ccccc1[Te]c1ccccc1N=Cc1ccccc1O`: the viability index is 0.0513.

As to `O=C(Cn1c2ccccc2c(=O)c2ccccc21)Nc1ccc(Cl)cc1C(=O)c1ccccc1`, the viability index came to 0.781.

For `COc1ccc(-c2ccc(C=C3C(=O)NC(=S)NC3=O)o2)cc1Cl`, the viability index turned out to be 0.866.

`Cc1c2ccccc2c(C)c2ccccc12` registered a viability index of 1.04.

For `Cc1ccc(-n2c(C)c(C(=O)c3ccccc3)c3cc(O)ccc32)cc1`, the viability index is 1.24.

Turning to `C=CC1CN2CCC1C(C(O)c1ccnc3ccc(OC)cc13)C2` (stereo not given), the viability index is 0.411.

Compound `NC(=O)CN1CC(O)CC1=O` (stereo not given) showed a viability index of 0.0308.

`C=CC1CN2CCC1CC2C(OC(=O)c1ccco1)c1ccnc2ccccc12` (stereo not given): the viability index came out at 0.46.

In turn, `CC(C)NC(=O)c1cn(Cc2ccccc2)cc(C(=O)NCCc2nc3ccccc3[nH]2)c1=O` displayed a viability index of 0.942.
